The campaign covered roughly 320,000 compounds. About 2,100 (0.66%) were called active. Inconclusive results (about 53%) are left out. The call rests on the fitted dose curve; in most records, active means well fitted inhibition curve with a large enough effect in the signal ratio, with a control signal flat (not every such curve was filed as active); inconclusive means small, poorly fitted or top-dose-only effect, or effect the other way, or a change in a side signal; inactive means flat fitted curve, though single readings scatter; the % refers to the signal ratio. The list comes from a sample in which actives are over-represented; it also holds similar structures and randomly drawn compounds.
Assay: qHTS Assay for Lipid Storage Modulators in Drosophila S3 Cells;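 on cell number change: cells counted by Cell Tracker Red CMTPX staining in the red channel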; on lipid storage change, negative = inhibition: on the % scale 0 is the no-effect control and ±100 the full control effect
Conditions: BODIPY lipid droplet fluorescence, 18-24 h, cells fed with added oleic acid; cell number change: measured here: cell count max response; series mostly up to 46.1 µM; lipid storage change, negative = inhibition: at the top concentration
Method in brief: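 Drosophila S3 cells loaded with oleic acid (400 uM, as added) and compounds at several concentrations; lipid droplets imaged by 488-nm laser-scanning cytometry, 500–530 nm intensity and object ratio to cell channel. Percent activity normalized to 20 uM Triacsin C.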
Potency means the concentration at half of the fitted maximal effect.

Structure (SMILES) | lipid storage change, negative = inhibition | cell number change [%] | Potency | outcome
CC(=O)NC12CC3CC(C1)CC(C(=O)OCC(=O)NC(=O)c1cccn1C)(C3)C2 | -20.7% (inactive) | -12.7 | – | –
Brc1ccccc1CN1CCC(N2CCCCC2)CC1 | 11.6% (inactive) | -5.87 | – | –
Cc1ccccc1CNC(=O)CCC(=O)N1CCOc2ccc(Cl)cc21 | 6.67% (inactive) | 5.19 | – | –
Nc1ncc(S(=O)(=O)c2ccc(Cl)cc2)c(N)n1 | – | 19.4 | – | inactive
O=C(CSc1ncnc2c1nnn2Cc1ccc(F)cc1)NC1CCCCC1 | – | -16.3 | 20.6 µM (active) | –
COc1ccc(S(=O)(=O)N2CCC(C(=O)N[C@H](C(=O)N3CCCC3)C(C)C)CC2)cc1 | – | – | – | inactive
O=C(CCNS(=O)(=O)c1ccccc1F)N1CCN(Cc2ccccc2)CC1 | – | – | – | inactive
Cc1nn(C)cc1-c1csc(N)n1 | -5.77% (inactive) | 19 | – | –
O=C(NC1(N2CCOCC2)CC1)c1ccc(Cl)cc1 | 6.65% (inactive) | 10.5 | – | –
Cc1ccc(S(=O)(=O)C(CCC(=O)N2CCOCC2)S(=O)(=O)c2ccc(C)cc2)cc1 | 11.4% (inactive) | -12.5 | – | –
Cc1ccc(C(=O)N/C(=C\c2cccs2)C(=O)NCc2cccnc2)cc1 | 15.8% (inactive) | 10.4 | – | –
COC(=O)c1ccc(CN2CCC(CO)(Cc3cccc(OC)c3)CC2)cc1 | 12.4% (inactive) | 1.63 | – | –
CCOc1cc(/C=N/NC(=O)c2ccncc2)ccc1OC(=O)c1ccccc1 | – | -17.2 | 12.6 µM (active) | –
Cc1ccc(C2=NNC(=O)C(P(=O)(c3ccccc3)c3ccccc3)C2)cc1 (stereo not drawn) | 23.4% (inactive) | 21.3 | – | –
c1ccc(C(c2ccccc2)N2CCN(c3ccc4ccccc4n3)CC2)cc1 | -1.57% (inactive) | 9.37 | – | –
Cc1cc(NC(=O)c2ccc(S(=O)(=O)N3CCOCC3)cc2)nc2c1c(=O)oc1ccccc12 | -20.6% (inactive) | -0.276 | – | –
O=C(COC(=O)C1CCC(=O)N1)Nc1ccc(Cl)cc1Cl (stereo not drawn) | -3.21% (inactive) | -17 | – | –
O=C(Nc1ccc(N2CCOCC2)cc1)C1CC(=O)N(c2ccc(F)cc2)C1 (stereo not drawn) | -18.1% (inactive) | 18.8 | – | –
COc1ccc(-c2ccc(NS(=O)(=O)c3cc([N+](=O)[O-])c(C)c([N+](=O)[O-])c3)cc2)nn1 | – | -13.5 | – | inactive
Cc1ccc(N=Nc2ccc3ccccc3c2O)cc1 | – | 1.47 | 0.058 µM (active) | –
O=P(O)(OCc1ccccc1)OCc1ccccc1 | 5.37% (inactive) | 4.18 | – | –
CCN(CC(=O)NCc1ccc(F)cc1)C(=O)c1ccc(COc2ccccc2)cc1 | 7.05% (inactive) | 2.25 | – | –

Structure (SMILES) | lipid storage change, negative = inhibition | cell number change [%] | Potency | outcome
CC(NC(=O)CN1CCN(c2ccc(Cl)cc2)CC1)c1ccccc1 (stereo not drawn) | -3.9% (inactive) | -1.82 | – | –
CCN(CC)CCN(Cc1cc2cc3c(cc2[nH]c1=O)OCCO3)C(=O)NC1CCCCC1 | – | 4.42 | 16.4 µM (active) | –
Cc1cc(C(=O)N2CCc3c([nH]c4ccccc34)C2c2cccc(Cl)c2)nn1C (stereo not drawn) | -2.18% (inactive) | -10.9 | – | –
COc1ccc(COC(=O)c2cccc(S(=O)(=O)N3CCCC3)c2)cc1F | – | -0.63 | – | inactive [at 0.369 µM]
COC(=O)c1c(C)[nH]c(C(=O)CN2C(=O)NC3(CCOc4ccccc43)C2=O)c1C (stereo not drawn) | 20.8% (inactive) | -21.7 | – | –
O=C(O)CSc1ncnc2nc[nH]c12 | – | 2.03 | 20.6 µM (active) | –
CC1=CN2C(=N)/C(=C/c3ccc(C)o3)C(=O)N=C2S1 | – | -10.7 | – | inactive
S=c1[nH]nc(COc2ccc3ccccc3c2)o1 | 7.14% (inactive) | -7.51 | – | –
CC(=O)OCC(OC(C)=O)C(OC(C)=O)C(OC(C)=O)C(=O)Nc1ccccc1 (stereo not drawn) | -3.16% (inactive) | 13.3 | – | –
O=C(/C=C/c1cn(-c2ccccc2)nc1-c1cccnc1)N1CCCC1 | -13% (inactive) | -19.7 | – | –
COc1cccc(C(c2c(NC(=O)c3ccco3)sc(C)c2C)N2CCOCC2)c1 (stereo not drawn) | – | -13.8 | 20.6 µM (active) | –
COC(=O)c1cccc(NC(=O)CN2CCN(c3ccc(OC)cc3)CC2)c1 | 21.8% (inactive) | 6.81 | – | –
O=C(c1ccc(N2CCN(C(=O)c3ccccc3Br)CC2)cc1)c1cccc(F)c1 | – | -10.8 | – | inactive
C=CCC(Nc1ccccc1)c1ccc(OC)c(OC)c1 (stereo not drawn) | 16.3% (inactive) | 7.9 | – | –
Cc1ccc(S(=O)(=O)NNC(=O)c2csnn2)cc1 | -10.6% (inactive) | – | – | –
COC(=O)C1=CN(c2cccc(C)c2)C=C(C(=O)OC)C1c1cc(OC)c(O)c([N+](=O)[O-])c1 | – | -3.94 | 25.9 µM (active) | –
COc1ccc2nc(/C=N/NC(=O)[C@H](CCSC)NC(=O)OC(C)(C)C)ccc2c1 | 0.135% (inactive) | 13.4 | – | –
O=C(Nc1ccc(Cl)cc1)NN1CC(=O)N(c2cccc(C(F)(F)F)c2)CC1=O | -5.06% (inactive) | -8.1 | – | –
CCOc1ccccc1OCCCC(=O)N1CCN(S(=O)(=O)c2ccc(C)cc2)CC1 | 11.4% (inactive) | -13.5 | – | –
COc1ccc2c(c1OC)C(=O)N1C2SC[C@H]1C(=O)NC1CC1 (stereo partly drawn) | -17.9% (inactive) | -0.291 | – | –
Cc1ccc(-c2nnn(CC(=O)N(Cc3ccco3)C(C(=O)NC(C)(C)C)c3cccs3)n2)o1 (stereo not drawn) | -15.4% (inactive) | -15.2 | – | –

From PubChem BioAssay AID2685 (National Center for Advancing Translational Sciences (NCATS), 2010)
